Test results reported in PubChem BioAssay.
Records with an inconclusive call do not appear. The source made the active and inactive calls.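 The calls were made as follows, unless noted: active = normalized viability below 100% at a tested concentration; inactive = the rest.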

How the values were obtained:
[1] = viability loss in pontine glioma line – cell-based, SU-DIPG-XIII, MIPE5.0, CellTiter-Glo, qHTS, dose response (AID 1347064; cut-off not given, nearly all actives have AC50 up to about 23 µM;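 as to AC50: cells exposed to compound for 48 hours before the viability read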); details: CellTiter-Glo ATP luminescence
[2] = growth inhibition of DIPG cells – cell-based, MIPE5.0 library, qHTS (AID 1347068; cut-off not given, nearly all actives have IC50 up to about 30 µM); details: SU-DIPG-XXV viability
[3] = viability loss with induced miR-34 in A549 – imaging, A549 dox-inducible miR-34, nuclei and caspase counts, primary screen (AID 1347080;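 active = compounds whose cell count with miR-34 switched on is under 0.7 times the count with it off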); details: A549 miR-34 inducible, Hoechst nuclei count, 48 h
[4] = MELAS cybrid and Rieske KO viability enhancers – cell-based, MELAS cybrids, Rieske KO mouse fibroblasts, CellTiter-Glo, primary screen (AID 1508586;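 active = mean z-score across replicates of 1.96 or higher in either the MELAS or the Rieske mutant cell line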;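 also: z relative to plate mean and SD of compound and empty wells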); details: low glucose
[5] = viability loss in pontine glioma line – cell-based, SU-DIPG-XXV, MIPE5.0, CellTiter-Glo, qHTS, dose response (AID 1347065; cut-off not given, nearly all actives have AC50 up to about 26 µM;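 also: cells exposed to compound for 48 hours before ATP readout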); details: CellTiter-Glo ATP luminescence
[6] = JHH-DIPG-1 glioma cell viability, MIPE5.0 library, CellTiter-Glo luminescence, qHTS (AID 1347067; cut-off not given, nearly all actives have AC50 up to about 26 µM;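 also: cells exposed to compound for 48 hours before readout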); details: JHH-DIPG-1 glioma viability, CellTiter-Glo ATP luminescence
[7] = compounds altering HSF1 focus formation in cells – imaging, Selleck Cancer Library (AID 1347162; in the data active = plate-normalised HSF1 focus index below about 0.46); details: human cells, HSF1 nuclear foci imaging, at 10 µM; SSMD: measured here: HSF1 foci SSMD mean; cell count: measured here: cell number; plate-normalised HSF1 focus index: stronger effect = lower value
[8] = drug combination growth inhibition, ovarian cancer – cell-based, oncology-focused library, rucaparib conditional, profiling panel (AID 1508598); details: patient-derived ovarian cancer cells, CellTiter-Glo viability, 144 h, stronger effect = lower value
[9] = stronger effect = lower value, cell number ratio, induced over uninduced
[10] = measured here: relative caspase fold change +Dox/-Dox
[11] = measured here: total cells with miR-34 induction, stronger effect = lower value
[12] = measured here: total cells without miR-34 induction
[13] = MELAS cybrid survival, CellTiter-Glo 48 h, stronger effect = higher value
[14] = Rieske KO mouse fibroblast survival, CellTiter-Glo 72 h

With Cc1cc(C)c2c(c1)[C@@H](N(Cc1cc(C(F)(F)F)cc(C(F)(F)F)c1)c1nnn(C)n1)CCCN2CC1CCC(C(=O)O)CC1 (stereo not given in full) the AC50 [1] was 20.9 µM (active), the outcome [2] was “inactive” and the fold change [3, 9] was 0.938 (inactive). The fold change [3, 10] was 0.636, the cell count [3, 11] was 6920 and the cell count [3, 12] was 7380. For the same compound, the z-score [4, 13] was -0.009 (inactive) and the z-score [4, 14] was -0.0411.
In the case of NCCCC[C@H](NC(=O)[C@@H](NC(=O)[C@H](Cc1c[nH]c2ccccc12)NC(=O)[C@H](CCCCN)NC(=O)[C@H](CCCCN)NC(=O)[C@H](Cc1c[nH]c2ccccc12)NC(=O)[C@H](Cc1c[nH]c2ccccc12)NC(=O)[C@H](CCCCN)NC(=O)[C@@H](N)CCCCN)C(c1ccccc1)c1ccccc1)C(N)=O, the AC50 [5] is reported as 20.9 µM (active).
In the case of COc1cc2ncnc(Nc3cccc(Cl)c3F)c2cc1OC(=O)N1CCN(C)C[C@H]1C, the outcome [1] is reported as “inactive” and the outcome [2] is reported as “inactive”.
For Nc1ccn([C@@H]2C(F)=C(CO)[C@@H](O)[C@H]2O)c(=O)n1, the outcome [1] was “inactive”, the outcome [6] was “inactive” and the outcome [2] was “inactive”.
With C[C@@H](Nc1cc(F)cc(F)c1)c1cc(C(=O)N(C)C)cc2c(=O)cc(N3CCOCC3)oc12 the AC50 [5] was 9.34 µM (active).
In the case of CC(C)[C@@H](CS(=O)(=O)C(C)C)N1C(=O)[C@@](C)(CC(=O)O)C[C@H](c2cccc(Cl)c2)[C@H]1c1ccc(Cl)cc1, the AC50 [5] is reported as 18.6 µM (active) and the AC50 [6] is reported as 23.5 µM (active).
With CC1(C)CC[C@]2(C(=O)O)CC[C@]3(C)C(=CC[C@@H]4[C@@]5(C)C[C@@H](O)[C@H](O)C(C)(C)[C@@H]5CC[C@]43C)[C@@H]2C1 the AC50 [5] was 20.9 µM (active).
For CC1=C2C[C@H]3[C@@H](CC[C@@H]4C[C@H](NS(C)(=O)=O)CC[C@@]43C)[C@@H]2CC[C@@]2(C1)O[C@@H]1C[C@H](C)CN[C@H]1[C@H]2C, the AC50 [5] was 20.9 µM (active).
In the case of C#Cc1cccc(Nc2ncnc3cc4c(cc23)OCCOCCOCCO4)c1, the outcome [1] is reported as “inactive”, the fold change [3, 9] is reported as 1.01 (inactive) and the fold change [3, 10] is reported as 0.44. The cell count [3, 11] was 7300, the cell count [3, 12] was 7200 and the z-score [4, 13] was 0.219 (inactive). It also gave a z-score [4, 14] of 0.164.
In the case of CN(C)CCNC(=O)NC[C@H]1CC[C@@H]2[C@H](O1)c1cc(C(F)(F)F)ccc1N[C@H]2c1ccccc1, the AC50 [5] is reported as 0.186 µM (active).
In the case of Cc1ccc(C(=O)Nc2ccc(Oc3cc4cnn(C)c4cc3-c3cn[nH]c3)c(F)c2)c(=O)n1-c1ccc(F)cc1, the AC50 [5] is reported as 4.68 µM (active).
For OCCOc1ccc(/C(=C(/CCCl)c2ccccc2)c2ccccc2)cc1, the outcome [1] was “inactive” and the outcome [2] was “inactive”.
In the case of N#Cc1ccc(Cn2cncc2CN2CCN(c3cccc(Cl)c3)C(=O)C2)cc1, the AC50 [5] is reported as 9.34 µM (active).
For O=C(Nc1cnccc1Cl)N1CCN(Cc2ccc3c(c2)OC(F)(F)O3)CC1, the outcome [1] was “inactive” and the outcome [2] was “inactive”.
For CC1(N)CCN(c2cnc(-c3cccc(Cl)c3Cl)c(N)n2)CC1, the outcome [1] was “inactive”, the outcome [6] was “inactive” and the outcome [2] was “inactive”.
With CN1CCN(c2nc(C3=C(c4c[nH]c5ccccc45)C(=O)NC3=O)c3ccccc3n2)CC1 the outcome [1] was “inactive”, the outcome [6] was “inactive” and the outcome [2] was “inactive”. The fold change [3, 9] was 0.982 (inactive), the fold change [3, 10] was 0.809 and the cell count [3, 11] was 8410. The cell count [3, 12] was 8570, the SSMD [7] was 1.44 and the cell count [7] was 7110. The plate-normalised HSF1 focus index [7] was 1.09 (inactive), the z-score [4, 13] was -0.37 (inactive) and the z-score [4, 14] was 0.177. The viability ([8]; at 0.000305 µM, OCI-C5x cells, with rucaparib 10 µM, 100% = cells with rucaparib alone) was 105% (inactive), the viability ([8]; at 0.000305 µM, OCI-C5x cells, without rucaparib) was 102% (inactive) and the viability ([8]; at 0.000305 µM, OCI-P5x cells, with rucaparib 20 µM, 100% = cells with rucaparib alone) was 96.2% (active). The viability ([8]; at 0.000305 µM, OCI-P5x cells, without rucaparib) was 83.9% (active), the viability ([8]; at 0.00122 µM, OCI-C5x cells, with rucaparib 10 µM, 100% = cells with rucaparib alone) was 116% (inactive) and the viability ([8]; at 0.00122 µM, OCI-C5x cells, without rucaparib) was 119% (inactive). The viability ([8]; at 0.00122 µM, OCI-P5x cells, with rucaparib 20 µM, 100% = cells with rucaparib alone) was 102% (inactive), the viability ([8]; at 0.00122 µM, OCI-P5x cells, without rucaparib) was 88.4% (active) and the viability ([8]; at 0.00488 µM, OCI-C5x cells, with rucaparib 10 µM, 100% = cells with rucaparib alone) was 112% (inactive). The viability ([8]; at 0.00488 µM, OCI-C5x cells, without rucaparib) was 120% (inactive), the viability ([8]; at 0.00488 µM, OCI-P5x cells, with rucaparib 20 µM, 100% = cells with rucaparib alone) was 106% (inactive) and the viability ([8]; at 0.00488 µM, OCI-P5x cells, without rucaparib) was 97.3% (active). The viability ([8]; at 0.0195 µM, OCI-C5x cells, with rucaparib 10 µM, 100% = cells with rucaparib alone) was 114% (inactive), the viability ([8]; at 0.0195 µM, OCI-C5x cells, without rucaparib) was 122% (inactive) and the viability ([8]; at 0.0195 µM, OCI-P5x cells, with rucaparib 20 µM, 100% = cells with rucaparib alone) was 102% (inactive). For the same compound, the viability ([8]; at 0.0195 µM, OCI-P5x cells, without rucaparib) was 96.2% (active), the viability ([8]; at 0.0781 µM, OCI-C5x cells, with rucaparib 10 µM, 100% = cells with rucaparib alone) was 113% (inactive) and the viability ([8]; at 0.0781 µM, OCI-C5x cells, without rucaparib) was 116% (inactive). For the same compound, the viability ([8]; at 0.0781 µM, OCI-P5x cells, with rucaparib 20 µM, 100% = cells with rucaparib alone) was 110% (inactive), the viability ([8]; at 0.0781 µM, OCI-P5x cells, without rucaparib) was 101% (inactive) and the viability ([8]; at 0.313 µM, OCI-C5x cells, with rucaparib 10 µM, 100% = cells with rucaparib alone) was 109% (inactive). For the same compound, the viability ([8]; at 0.313 µM, OCI-C5x cells, without rucaparib) was 129% (inactive), the viability ([8]; at 0.313 µM, OCI-P5x cells, with rucaparib 20 µM, 100% = cells with rucaparib alone) was 117% (inactive) and the viability ([8]; at 0.313 µM, OCI-P5x cells, without rucaparib) was 107% (inactive). The viability ([8]; at 1.25 µM, OCI-C5x cells, with rucaparib 10 µM, 100% = cells with rucaparib alone) was 114% (inactive), the viability ([8]; at 1.25 µM, OCI-C5x cells, without rucaparib) was 122% (inactive) and the viability ([8]; at 1.25 µM, OCI-P5x cells, with rucaparib 20 µM, 100% = cells with rucaparib alone) was 115% (inactive). The viability ([8]; at 1.25 µM, OCI-P5x cells, without rucaparib) was 109% (inactive), the viability ([8]; at 5 µM, OCI-C5x cells, with rucaparib 10 µM, 100% = cells with rucaparib alone) was 129% (inactive) and the viability ([8]; at 5 µM, OCI-C5x cells, without rucaparib) was 135% (inactive). For the same compound, the viability ([8]; at 5 µM, OCI-P5x cells, with rucaparib 20 µM, 100% = cells with rucaparib alone) was 141% (inactive) and the viability ([8]; at 5 µM, OCI-P5x cells, without rucaparib) was 109% (inactive).
